Measurements from ChEMBL document CHEMBL4808148, “HDAC6 screening dataset using tau-based substrate in an enzymatic assay yields selective inhibitors and activators” (2021).
Out of some 5,600 compounds screened, about 390 (7%) showed an effect of 50% or more. The full list was thinned out, with strong results kept by preference.

What was measured:
[1] = biological target: Protein deacetylase HDAC6 (Homo sapiens) (UniProt Q9UBN7); details: at 10 µM
[2] = biological target: T1, Protein deacetylase HDAC6 (Homo sapiens) (UniProt Q9UBN7); details: at 10 µM; remark: listed apart in the source
T1 sequence (whole entry): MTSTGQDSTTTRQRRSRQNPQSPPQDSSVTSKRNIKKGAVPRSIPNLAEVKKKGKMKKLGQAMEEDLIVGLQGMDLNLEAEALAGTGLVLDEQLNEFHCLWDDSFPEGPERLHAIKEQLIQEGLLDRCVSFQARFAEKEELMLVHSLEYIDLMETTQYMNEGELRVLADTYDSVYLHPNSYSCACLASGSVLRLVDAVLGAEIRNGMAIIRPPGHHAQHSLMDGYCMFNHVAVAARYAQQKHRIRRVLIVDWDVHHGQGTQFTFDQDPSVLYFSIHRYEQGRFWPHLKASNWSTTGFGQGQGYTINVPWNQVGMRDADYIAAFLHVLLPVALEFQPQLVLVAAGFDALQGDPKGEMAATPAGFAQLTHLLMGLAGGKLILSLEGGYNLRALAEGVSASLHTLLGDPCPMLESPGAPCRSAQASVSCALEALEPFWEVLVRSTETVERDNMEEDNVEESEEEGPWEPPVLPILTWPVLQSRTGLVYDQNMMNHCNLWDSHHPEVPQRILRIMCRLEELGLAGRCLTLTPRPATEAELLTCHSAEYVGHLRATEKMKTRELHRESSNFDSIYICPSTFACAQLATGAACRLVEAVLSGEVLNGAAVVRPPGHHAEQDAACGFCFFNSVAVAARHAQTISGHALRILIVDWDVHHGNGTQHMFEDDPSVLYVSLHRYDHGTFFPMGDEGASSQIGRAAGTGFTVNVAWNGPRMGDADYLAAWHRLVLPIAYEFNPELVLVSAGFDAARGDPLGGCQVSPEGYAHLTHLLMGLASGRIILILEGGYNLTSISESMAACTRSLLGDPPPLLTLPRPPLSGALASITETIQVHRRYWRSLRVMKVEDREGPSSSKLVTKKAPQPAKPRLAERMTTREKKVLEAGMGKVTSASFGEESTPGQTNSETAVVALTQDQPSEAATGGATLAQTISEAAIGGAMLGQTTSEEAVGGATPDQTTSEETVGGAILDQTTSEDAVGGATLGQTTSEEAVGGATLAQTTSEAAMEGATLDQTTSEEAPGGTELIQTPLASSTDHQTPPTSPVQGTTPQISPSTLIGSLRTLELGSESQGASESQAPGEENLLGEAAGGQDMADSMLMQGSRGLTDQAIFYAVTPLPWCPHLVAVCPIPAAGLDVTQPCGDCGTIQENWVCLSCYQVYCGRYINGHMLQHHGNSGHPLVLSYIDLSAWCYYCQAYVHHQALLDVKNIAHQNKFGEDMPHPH

Compound | inhibition [1] [%] | inhibition [2] [%]
O=c1[nH]cnc2nc[nH]c12 | – | 57.8
Cc1[nH]c(/C=C2\C(=O)Nc3ccccc32)c(C)c1CCC(=O)O | – | 30.1
Cc1ccc(C(=O)Nc2cccc(C(F)(F)F)c2)cc1Nc1nc(-c2cccnc2)nc2c1cnn2C | – | 17.5
N[C@H]1CCN(O)C1=O | – | -4.15
CN1CCN(c2ccc(/C=C(\C#N)c3ccccc3Br)cc2)CC1 | – | -8.48
Cc1cc(O)c(C(=O)N[C@@H](C(=O)N[C@@H]2C(=O)N3C(C(=O)O)=C(CSc4nnnn4C)CS[C@H]23)c2ccc(O)cc2)cn1 | – | 29
COc1ccc(-c2cc(=O)c3c(O)cc(O)cc3o2)cc1O | – | 92.8
CCCC1C(=O)N2C(N(C)C)=Nc3ccc(C)cc3N2C1=O (stereo unspecified) | – | 67.9
O=C(O)C[C@H]1CC[C@H](c2ccc(NC(=O)c3nnc(Nc4ccc(F)c(F)c4)o3)cc2)CC1 | – | 35.2
O=C1NC(=O)/C(=C/c2ccc3c(c2)OC(F)(F)O3)S1 | – | 0.87
N#C/C(=C\c1ccc(O)c(O)c1)C(=O)OCCc1cccs1 | – | 40.4
C=C(C)[C@@H]1CC[C@]2(C(=O)O)CC[C@]3(C)[C@H](CC[C@@H]4[C@@]5(C)CC[C@H](OC(=O)CC(C)(C)C(=O)O)C(C)(C)[C@@H]5CC[C@]43C)[C@@H]12 | – | 26.3
COc1ccc2cc3[n+](cc2c1OC)CCc1cc2c(cc1-3)OCO2 | – | -6.81
O=C(Nc1ccc(O)cc1)c1ccccc1O | – | 85.3
CC[C@@]1(O)C(=O)OCc2c1cc1n(c2=O)Cc2cc3c([N+](=O)[O-])cccc3nc2-1 | – | 11.9
BIS(MALTOLATO)OXOVANADIUM(IV), CHEMBL286447 | 51.3 | –
O=C(O)C[C@H]1CC[C@H](c2ccc(-c3ccc(Nc4ccc(C(F)(F)F)nc4)cn3)cc2)CC1 | – | 17.5
CCCCCCCC/C=C\CCCCCCCC(=O)N[C@@H](CO)Cc1ccc(O)cc1 | – | 27.9
CCC(=N\O)/C(C)=C/c1ccc(F)cc1 | – | 47.7
O=c1[nH]c([C@@H]2CCCN2)nc2c1oc1ccc(Cl)cc12 | – | -8.21
O=C1NC(=O)C(c2ccccc2[N+](=O)[O-])=C1Nc1ccc(O)c(Cl)c1 | – | 3.99
O=c1c2ccccc2oc2ccccc12 | – | 92.3
CCN(CC)CCCCN1c2ccccc2Oc2ccc(Cl)cc21 | – | 22.7
CC(C)(C)C1CCc2c(sc(NC(=O)c3ccco3)c2C(=O)O)C1 (stereo unspecified) | – | 102
Clc1cc(Cl)c(OCC#CI)cc1Cl | – | 4.74
CCC(C)(C)c1ccc(CC(C)CN2C[C@@H](C)O[C@@H](C)C2)cc1 (stereo partly specified) | – | -1.12

Compound | inhibition [1] [%] | inhibition [2] [%]
C[C@H]1[C@H](C)CC[C@]2(C(=O)O)CC[C@]3(C)C(=CC[C@@H]4[C@@]5(C)C[C@@H](O)[C@H](O)[C@@](C)(CO)[C@@H]5CC[C@]43C)[C@H]12 | – | -0.26
CCCCc1ccc2[nH]c(NC(=O)OC)nc2c1 | – | 48
COc1ccc(CC2NCCc3c2[nH]c2ccc(C)cc32)c(Cl)c1OC (stereo unspecified) | – | -1.23
CCCCc1oc2ccc(NS(C)(=O)=O)cc2c1C(=O)c1ccc(OCCCN(CCCC)CCCC)cc1 | – | 18.6
c1ccc2c(Cc3c[nH]c4ccccc34)c[nH]c2c1 | – | 71.8
O=c1cc(N2CCOCC2)nc2c3ccccc3ccn12 | – | 33.6
VERTEPORFIN, CHEMBL5314346 | 22.2 | –
C=CCNC(=O)c1cc([N+](=O)[O-])cc2c(=O)[nH]c(Nc3ccc(Cl)c(Cl)c3)nc12 | – | 17.8
O=C1NCCc2[nH]c(-c3ccncc3)cc21 | – | -2.78
CCCCC[C@H](O)/C=C/[C@@H]1[C@H]2C/C(=C/CCCC(=O)O)O[C@H]2C[C@H]1O | – | 10.8
C[C@@H]1C(=O)O[C@H]2[C@H](O)C34C5C[C@@H](C(C)(C)C)[C@]36[C@@H](OC(=O)[C@@H]6O)O[C@@]4(C(=O)O5)[C@@]12O (stereo partly specified) | – | 21
CCCn1c(=O)[nH]c2nc(-c3ccc(S(=O)(=O)N4CCN(c5ccc(Cl)cc5)CC4)cc3)[nH]c2c1=O | – | 3.66
AUROTHIOGLUCOSE, CHEMBL1697725 | 8.56 | –
COC1CCN(c2cccc(-c3cc(NC(C)=O)nc(-n4nc(C)cc4C)n3)n2)CC1 | – | 20.5
O=c1c(O)c(-c2cc(O)c(O)c(O)c2)oc2cc(O)cc(O)c12 | – | 100
CC(C(=O)O)c1ccc(C(=O)c2ccccc2)s1 (stereo unspecified) | – | 41.6
C/C=C1\C(=O)C[C@H]2[C@@H]3CCC4=CC(=O)CC[C@]4(C)[C@H]3CC[C@]12C | – | -4.59
NC(=O)c1sc(-c2ccsc2)cc1N | – | 101
ANTIMONY POTASSIUM TARTRATE TRIHYDRATE, CHEMBL2097098 | 31.4 | –
C[C@@H]1C[C@H]2[C@@H]3CCC4=CC(=O)C=C[C@]4(C)[C@@]3(Cl)[C@@H](O)C[C@]2(C)[C@@]1(OC(=O)c1ccco1)C(=O)CCl | – | -2.71
AURANOFIN, CHEMBL1366 | -8.98 | –
Antimonyl (potassium tartrate trihydrate), CHEMBL2097098 | 13.3 | –
O=C(O)c1ccccc1Nc1cccc(OCc2ccc3ccccc3n2)c1 | – | 14.8
CC[C@H](C)[C@H](N)C(=O)O | – | 9.28
Cn1cc(C2=C(c3ccc(Cl)cc3Cl)C(=O)NC2=O)c2ccccc21 | – | -5.95
